Assay results as given in PubChem BioAssay.
Activity calls are given as the source filed them. Unless noted, the rule behind the calls is not given here.

Legend:
[1] = resazurin metabolic signal in HepG2 cells – cell-based, resazurin fluorescence, 24 h, PK04 Diversity Set, profiling panel (AID 1172); details: HepG2 viability, higher = more signal
[2] = budding yeast growth changes without added modifier – OD600, strain BY4716, 24 h, basal condition, primary screen (AID 1173); details: S. cerevisiae BY4716 growth, OD600, 24 h; higher = more signal, called active from +8 up or from −8 down
[3] = viability profiling in MM1S myeloma cells – cell-based, resazurin fluorescence, basal, 24 h, PK04 Diversity Set, profiling panel (AID 1174); details: higher = more signal, called active from +8 up or from −8 down;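 note: MM1S multiple myeloma cell line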
[4] = biological target: Dihydroorotate dehydrogenase (quinone), mitochondrial (Plasmodium falciparum (isolate 3D7)) (UniProt Q08210); test: inhibition of P. falciparum DHODH – biochemical, C-terminal His tag, absorbance 600 nm, primary screen (AID 1175); details: PfDHODH enzyme, DCIP absorbance 600 nm; higher = more signal, called active from +8 up or from −8 down;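 note: recombinant parasite enzyme with a five histidine tag at its C terminus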
Dihydroorotate dehydrogenase (quinone), mitochondrial (Plasmodium falciparum (isolate 3D7)), sequence (Q08210 whole entry, looked up): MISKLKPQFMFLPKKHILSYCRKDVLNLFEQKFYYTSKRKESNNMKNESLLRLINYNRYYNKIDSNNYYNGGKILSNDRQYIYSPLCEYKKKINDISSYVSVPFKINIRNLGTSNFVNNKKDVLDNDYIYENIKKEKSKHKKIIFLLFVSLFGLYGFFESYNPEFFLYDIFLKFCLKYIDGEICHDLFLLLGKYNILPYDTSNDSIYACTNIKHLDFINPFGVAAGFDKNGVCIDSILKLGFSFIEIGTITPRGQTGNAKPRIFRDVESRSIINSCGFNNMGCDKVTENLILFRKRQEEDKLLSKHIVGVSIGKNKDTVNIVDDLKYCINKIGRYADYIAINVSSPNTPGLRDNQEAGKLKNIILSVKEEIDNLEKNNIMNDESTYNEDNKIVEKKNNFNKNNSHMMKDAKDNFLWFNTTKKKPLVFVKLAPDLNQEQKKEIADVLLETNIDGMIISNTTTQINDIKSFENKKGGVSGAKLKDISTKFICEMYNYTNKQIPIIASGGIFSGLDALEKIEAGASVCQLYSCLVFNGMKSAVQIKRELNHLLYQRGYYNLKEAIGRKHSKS

[5] = inhibition of PAO1 biofilm formation – strain PAO1, LB-PBS medium, absorbance 600 nm, primary screen (AID 1176); details: P. aeruginosa PAO1 growth/biofilm, A600, 12 h; higher = more signal
[6] = growth modulation of vineyard yeast isolate – strain RM11-1a, OD600, basal, 24 h, primary screen (AID 1177);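 note: cultures grown under basal conditions with no added stressor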; details: S. cerevisiae RM11-1a growth, OD600, 24 h; higher = more signal, called active from +8 up or from −8 down
[7] = growth of efflux-deficient E. coli DRC39 – strain DRC39, OD650, 24 h, E. coli filamentation inducers, primary screen (AID 1178);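 note: growth measured as culture turbidity by optical density at 650 nm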; details: E. coli DRC39 acrAB, higher = more signal, called active from +8 up or from −8 down
[8] = growth of efflux-deficient E. coli DRC39 – strain DRC39, OD650, 48 h, E. coli filamentation inducers, primary screen (AID 1179);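 note: screen aims at cell division blockers that make cells filament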; details: E. coli DRC39 delta-acrAB growth, higher = more signal, called active from +8 up or from −8 down
[9] = viability profiling in RPMI8226 myeloma cells – cell-based, resazurin fluorescence, basal, 24 h, PK04 Diversity Set, profiling panel (AID 1180); details: higher = more signal;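 note: RPMI8826 multiple myeloma cell line at 5000 cells per well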
[10] = biological target: E3 ubiquitin-protein ligase XIAP (Homo sapiens) (UniProt P98170); test: small molecules binding XIAP protein – biophysical, small-molecule microarray, fluorescence 635 nm, primary screen (AID 1181); details: higher = more signal;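 note: score merges 667 nm emission and signal to noise over triplicate slides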
E3 ubiquitin-protein ligase XIAP (Homo sapiens), sequence (P98170 whole entry, looked up, the tested form may be a part): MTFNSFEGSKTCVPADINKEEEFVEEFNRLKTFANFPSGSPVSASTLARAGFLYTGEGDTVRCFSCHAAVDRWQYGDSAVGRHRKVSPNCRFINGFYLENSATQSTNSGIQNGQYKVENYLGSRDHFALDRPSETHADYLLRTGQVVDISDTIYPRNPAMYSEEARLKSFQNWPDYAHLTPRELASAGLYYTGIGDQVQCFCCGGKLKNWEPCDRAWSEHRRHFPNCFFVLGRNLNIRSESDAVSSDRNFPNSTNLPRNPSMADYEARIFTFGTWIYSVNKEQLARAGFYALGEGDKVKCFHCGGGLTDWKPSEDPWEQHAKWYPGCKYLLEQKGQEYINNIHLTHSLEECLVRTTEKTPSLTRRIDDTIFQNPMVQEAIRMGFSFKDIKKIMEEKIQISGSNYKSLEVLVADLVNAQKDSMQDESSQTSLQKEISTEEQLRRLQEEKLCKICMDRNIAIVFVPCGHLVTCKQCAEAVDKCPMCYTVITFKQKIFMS

[11] = tested on: XIP peptide (Xip251-270) binding; test: XIP fragment 251-270 binding compounds – biochemical, small-molecule microarray, fluorescence 635/667 nm, 0.1 µg/mL protein, primary screen (AID 1182); details: fluorescent protein binding, 635 nm, higher = more signal, called active from +8 up or from −8 down
[12] = tested on: XIP peptide (Xip251-270); test: compounds binding XIP fragment 251-270 – biochemical, small-molecule microarray, fluorescence 635/667 nm, 0.5 µg/mL protein, primary screen (AID 1183); details: fluorescence 635 nm, higher = more signal
[13] = blood-stage malaria parasite viability loss – strain 3D7, DAPI fluorescence, 100 nL, primary screen (AID 1184);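 note: parasites grown inside human red blood cells in medium with human serum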; details: P. falciparum 3D7 growth, 3 d, higher = more signal
[14] = biological target: Homeobox protein Hox-A13 (Mus musculus) (UniProt Q62424); test: disruptors of Hoxa13 oligonucleotide interaction – biochemical, fluorescence polarization, labeled oligonucleotide, primary screen (AID 1185); details: Hoxa13:DNA binding, 15 min, higher = more signal, called active from +8 up or from −8 down
Homeobox protein Hox-A13 (Mus musculus), sequence (Q62424 whole entry, looked up): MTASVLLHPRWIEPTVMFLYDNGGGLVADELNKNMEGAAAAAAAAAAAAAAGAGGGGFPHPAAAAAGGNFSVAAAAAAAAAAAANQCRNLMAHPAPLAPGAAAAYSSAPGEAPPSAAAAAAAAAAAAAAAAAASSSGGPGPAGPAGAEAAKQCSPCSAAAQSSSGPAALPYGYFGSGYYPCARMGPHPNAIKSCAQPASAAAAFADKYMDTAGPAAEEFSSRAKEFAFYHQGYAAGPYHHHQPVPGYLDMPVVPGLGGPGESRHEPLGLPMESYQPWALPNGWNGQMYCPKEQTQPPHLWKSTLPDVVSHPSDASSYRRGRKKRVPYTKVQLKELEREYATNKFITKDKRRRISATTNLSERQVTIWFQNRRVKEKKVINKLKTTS

[15] = blockers of DNA damage checkpoint Chk1 activation – imaging, HeLa, hydroxyurea, phospho-Chk1 antibody, percent positive cells, primary screen (AID 1186); details: hydroxyurea-induced phospho-Chk1 immunofluorescence imaging, higher = more signal
[16] = blockers of DNA damage checkpoint Chk1 activation – imaging, HeLa, hydroxyurea, phospho-Chk1 nuclear intensity, primary screen (AID 1187); details: hydroxyurea-induced phospho-Chk1 immunofluorescence imaging, higher = more signal

Structure (SMILES)	z-score [1]	z-score [2]	z-score [3]	composite z-score [4]	z-score [5]	z-score [6]	z-score [7]	z-score [8]	z-score [9]	composite z-score [10]	composite z-score [11]	composite z-score [12]	z-score [13]	z-score [14]	z-score [15]	z-score [16]
C[C@H]1C2[C@H](Cc3ccccc3)NC(=O)[C@]23C(=O)N[C@H](Cc2ccccc2)C(=O)N[C@H](Cc2ccccc2)C(=O)NC/C=C/CCC/C=C/C3[C@@H]2O[C@]12C (stereo not given in full)	-1.6	-1.6 (inactive)	-0.121 (inactive)	0.453 (inactive)	-0.283 (inactive)	0.336 (inactive)	0.276 (inactive)	-0.934 (inactive)	-0.403	-0.0807	0.353 (inactive)	0.518	-1.71	-5.67 (inactive)	0.275 (inactive)	0.371 (inactive)
O=c1cccc(-c2ccccc2)o1	0.123	-5.07 (inactive)	0.0841 (inactive)	-0.403 (inactive)	0.421 (inactive)	0.434 (inactive)	-0.438 (inactive)	0.0997 (inactive)	-0.156	0.045	-0.724 (inactive)	0.765	0.495	-1.85 (inactive)	0.403 (inactive)	0.0838 (inactive)
CCCCC(=O)N(Cc1ccccc1F)[C@@H]1CC(C(=O)NCCO)=C[C@H](Oc2c(I)cc(CO)cc2OC)[C@H]1O	-0.796	-2.51 (inactive)	-0.137 (inactive)	-1.63 (inactive)	-0.447 (inactive)	1.65 (inactive)	0.754 (inactive)	0.266 (inactive)	-0.0533	0.344	0.466 (inactive)	0.704	-1.66	-7.53 (inactive)	0.148 (inactive)	0.545 (inactive)
COCCOC(=O)N1C(=O)[C@@]2(c3cc(C#CC4=CCCCC4)ccc31)[C@H](c1ccc(OCCO)cc1)N1[C@H](c3ccccc3)[C@H](c3ccccc3)OC(=O)[C@H]1[C@@H]2C(=O)Nc1nc2ccccc2s1	1.16	1.65 (inactive)	-0.396 (inactive)	0.123 (inactive)	3.34 (inactive)	2.68 (inactive)	-0.169 (inactive)	0.422 (inactive)	0.584	0.061	-0.166 (inactive)	0.622	-1.29	3.94 (inactive)	-0.446 (inactive)	-1.1 (inactive)
CC1CC/C=C\[C@H]2OC34C=CCN(c5ccc6ccccc6c5)C(=O)[C@H]3N(CCCCCO)C(=O)[C@@H]4C2C(=O)O1 (stereo not given in full)	-0.304	-0.317 (inactive)	-0.634 (inactive)	-0.164 (inactive)	-0.484 (inactive)	-0.122 (inactive)	0.11 (inactive)	0.312 (inactive)	-0.0986	-0.471	1.37 (inactive)	-0.165	-0.0643	-6.06 (inactive)	0.549 (inactive)	-0.382 (inactive)
O=C1C2C=CC(C(O)c3ccc(-c4ccccc4)s3)N(Nc3ccccc3F)C2C(=O)N1c1ccccc1 (stereo not given)	-1.5	0.025 (inactive)	-1.38 (inactive)	0.853 (inactive)	0.366 (inactive)	1.19 (inactive)	-0.516 (inactive)	-0.795 (inactive)	-1.6	0.0101	0.251 (inactive)	0.734	-0.531	0.151 (inactive)	0.184 (inactive)	0.414 (inactive)
CCOC(=O)N1C(c2ccc(OCCCO)cc2)=NC(C(=O)OC)N1C(=O)OCC (stereo not given)	0.33	-0.445 (inactive)	0.715 (inactive)	-0.294 (inactive)	-0.565 (inactive)	-1.08 (inactive)	0.857 (inactive)	1.52 (inactive)	0.96	0.0707	1.43 (inactive)	0.735	-1.28	-4.45 (inactive)	-0.231 (inactive)	-0.116 (inactive)
C=C(/C(=C/C[C@@H](OC(C)=O)c1ccc(CO)o1)c1cnc2ccccc2c1)C(C)C	-1.05	-0.177 (inactive)	0.0858 (inactive)	-8.23 (active)	0.0721 (inactive)	0.27 (inactive)	0.99 (inactive)	-0.0766 (inactive)	0.0262	0.701	0.64 (inactive)	0.764	-1.43	-5.54 (inactive)	-0.0375 (inactive)	0.0518 (inactive)
COCCOC(=O)N1C(=O)[C@@]2(c3ccccc31)[C@H](c1ccc(O)cc1)N1[C@H](c3ccccc3)[C@H](c3ccccc3)OC(=O)[C@H]1[C@@H]2C(N)=O	-0.701	0.652 (inactive)	-0.916 (inactive)	-0.766 (inactive)	0.125 (inactive)	0.623 (inactive)	0.596 (inactive)	0.687 (inactive)	-1.01	0.0228	-0.728 (inactive)	-0.0106	0.346	-5.26 (inactive)	-0.0882 (inactive)	-0.282 (inactive)
COC(=O)[C@@]1(Cc2ccc(F)cc2)[C@H]2c3cc(C(=O)N(C)C)n(CCc4c[nH]c5ccc(OC)cc45)c3C[C@H]2CN1C(=O)c1ccccc1	-0.643	0.971 (inactive)	-2 (inactive)	-2.26 (inactive)	4.65 (inactive)	0.679 (inactive)	-0.562 (inactive)	-0.681 (inactive)	-1.59	0.326	0.661 (inactive)	-0.21	-1.52	-0.694 (inactive)	0.737 (inactive)	0.0892 (inactive)
